Shown are actives, neighbours in structure and some others; about 2.7% of the full set was active somewhere.
aDG glyco up = activators of alpha-DG glycosylation, primary screen, uHTS, Pro5-aDG cells, AlphaScreen | alpha-DG glycosylation AlphaScreen (IIH6); 0% Pro5, 100% B10-LARGE cell signal | activation, % at 10 µM | 360,000 tested, 0.22% active | AID 624168, 2012;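 active means activation of at least 8% versus controls, or a plate z-score of at least 8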;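 further: Pro5 are CHO cells carrying HIG-tagged alpha-DG that lacks glycosylation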
H9c2 TAG inh = inhibitors of triacylglycerol accumulation, primary screen, cell-based, uHTS, fluorescence, H9c2 | 230,000 tested, 0.66% active | inhibition, % at 12.5 µM | AID 651582, 2012 | H9c2 cells, Nile Red lipid (TAG) fluorescence; cells loaded with 200 µM oleic acid;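 active means pattern-corrected inhibition of lipid staining of at least 50% with the nuclear-stain viability signal not falling by more than 50%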;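 further: 0% = DMSO wells and 100% = triacsin C control wells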
NadD block = inhibitors of S. aureus NadD, primary screen, biochemical, colorimetric, uHTS; 360,000 tested, 0.78% active; Nicotinate-nucleotide adenylyltransferase NadD (Staphylococcus aureus N315); purified NadD enzyme, colorimetric absorbance read-out; AID 602399, 2012; inhibition, % at 20 µM; in the data active means inhibition above about 26%
MPTP inh = mitochondrial permeability transition pore inhibitors, primary screen, biochemical, isolated mouse mitochondria, absorbance. Ca2+ swelling absorbance, 30 min. inhibition, % at 10 µM. 360,000 tested, 1.4% active;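 active means inhibition of 50% or more, scaled per plate between neutral and stimulator controls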;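 further: 0% = DMSO wells given calcium and 100% = 1 mM EGTA wells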
NadD conf = inhibitors of S. aureus NadD, confirmation, biochemical, colorimetric, single concentration; shares compounds with NadD block; purified S. aureus NadD, colorimetric enzyme assay; inhibition, % at 20 µM; 2,000 tested, 13% active; AID 624309, 2012; in the data active means inhibition mostly above about 42%, no sharp cut-off; inactive means mostly below about 42%
Numbers without * were called inactive; . = not tested or not shown; ! = a repeat was not active.

SMILES	aDG glyco up	H9c2 TAG inh	NadD block	MPTP inh	NadD conf
Cc1cc(-c2csc(N)n2)c(C)n1CCC(C)C	0	15	34*	-1	11
COc1cccc(NC(=O)CN(C)C(=O)c2cc(-c3ccco3)nc3ccccc23)c1	0	3	5	-2	.
O=C(/C=C/c1ccc(Cl)c([N+](=O)[O-])c1)Nc1ccc(N2CCCC2)cc1	0	.	42*	5	0
CCCOc1ccc(N2C(=O)CC(SC(=N)N3N=C(c4ccccc4)CC3c3ccccc3)C2=O)cc1 (configuration not stated)	2	45	43*	2	3
Cc1cc2occ(CC(=O)N(C)CC(=O)Nc3ccccc3C(F)(F)F)c2cc1C	0	4	4	0	.
CCOC(=O)Cn1c(=NC(=O)c2cc(-c3cccs3)nc3ccccc23)sc2cc(S(N)(=O)=O)ccc21	0	.	56*	-2	61*
Cc1nc(-c2ccccc2)cc(N2CCCC2)n1	0	.	0	2	.
CCCNS(=O)(=O)c1ccc(OCC(=O)Nc2ccc3c(c2)OCCO3)c(C)c1	0	20	-12	0	.
COCCNc1nc(Oc2cccc(NC(C)=O)c2)c2sc(-c3ccccc3)cc2n1	1	22	-2	-2	.
Cc1ccc(O)c(C(=O)c2cnc3c(c2)c(-c2ccc(F)cc2)c(C#N)c(=O)n3C)c1	0	35	28*	3	23
Cn1c2ccccc2c(=O)c2cc(C#CC3=CCCCC3)ccc21	0	-1	32*	0	9
C/C(=N\NC(=O)C(=O)Nc1ccc(C)cc1)c1ccncc1	0	.	-3	1	.
Cc1cc(C)c(Nc2n[nH]c(=S)s2)cc1C	0	1	44*	-3	46
CCCNC(=O)C1(C)CCN(Cc2csc3ccccc23)C1 (configuration not stated)	0	-16	-2	0	.
Cc1[nH]c2ccccc2c1/C=C/c1nc2ccccc2c(=O)n1-c1ccc([N+](=O)[O-])cc1	0	36	34*	3	7
O=C(Nc1cc(Cl)cc(Cl)c1)N[C@@H]1CC[C@@H](CCNS(=O)(=O)c2cccc(F)c2)O[C@@H]1CO	0	.	.	6	.
Cc1nc(N2N=C(c3ccc(Cl)cc3)CC2c2ccco2)sc1C(=O)N(C)C (configuration not stated)	2	-3	10	1	.
O=S(=O)(c1ccc(Br)cc1)N1CCN(c2cc(-c3ccccc3)nc3ncnn23)CC1	1	.	19	1	.
N#C/C(=C/c1cn(-c2ccccc2)nc1-c1cccc(OCc2ccccc2)c1)C(=O)NCCCn1ccnc1	2	.	41*	0	-2
O=C(NC1CCCCC1)C(c1ccc(O)cc1)N(C(=O)c1cnccn1)c1cccc(F)c1 (configuration not stated)	0	.	-1	0	.
CCN(CC)CCNC(=O)c1ccc(NC(=O)Nc2cccc3ccccc23)cc1	0	.	-6	0	.
CC(C)(C)S(=O)N1Cc2cc(C(=O)NCc3ccc4c(c3)OCO4)nc(-c3cccc(-c4cc5ccccc5o4)c3)c2[C@@H]1CCO (some centres not stated)	0	.	33*	3	6
Cc1ccc(CC(=O)N/N=C/c2ccc(OC(=O)c3ccc([N+](=O)[O-])cc3)cc2)cc1	0	.	33*	0	5
COC(=O)[C@@]1(Cc2ccc(F)cc2)[C@H]2c3cc(C(=O)N4CCCC4)n(CCF)c3C[C@H]2CN1C(=O)c1ccccc1	0	.	-14	0	.
COc1cc(NC(=O)CSc2ncnc3sc4c(c23)CCC(C)C4)c(C(=O)O)cc1OC (configuration not stated)	0	.	36*	0	21
CCOC(=O)c1cnc(-n2nc(C)cc2C)nc1NNc1nc(C)cc(C)n1	0	5	-1	0	.
COc1cccc(OC(=O)c2ccccc2)c1OC(=O)c1ccccc1	0	15	0	-3	.
N#Cc1c(NC(=O)CSc2ncnc3sccc23)oc(-c2ccco2)c1-c1ccco1	0	3	58*	0	58*
